Measured values as given in ChEMBL document CHEMBL4513216, “Probing the Open Global Health Chemical Diversity Library for Multistage-Active Starting Points for Next-Generation Antimalarials” (ACS Infect Dis, 2020).
In all, about 65,000 compounds went through this assay and about 2,100 (3.2%) showed an effect of 50% or more. The median lay at about -52%. The full list was thinned out, with strong results kept by preference.

Tested on: Plasmodium falciparum
Test: Screen against P. falciparum Asexual Blood Stage (ABS), at 5uM
Format: functional, Dd2
Conditions: tested at 5 uM

SMILES	INHIBITION
Nc1ccc(CC2CCCN(Cc3c[nH]cn3)C2)nn1 (configuration not stated)	-87%
COCC(=O)Nc1ccc(C)cc1-c1nc(C2CC2)no1	-92.7%
CC(C)C(NCc1ccc(Cn2cncn2)cc1)c1ccc(F)cn1 (configuration not stated)	-59.5%
Cc1csc(N2CCCN(C(=O)C3(C#N)CCCCC3)CC2)n1	-43.4%
COc1ccc(NC(=O)c2cnc(N3CCN(C)CC3)nc2C)cc1	-103%
CC(NC(=O)NC1CCN(Cc2ccncc2)CC1)c1cccc(F)c1 (configuration not stated)	-98.2%
CCC(=O)N1CCCCC1c1nc(O)c2c(n1)CN(C(C)=O)CC2 (configuration not stated)	-29.8%
CN1CC2(CCN(CC3CC3)CC2)COc2ccccc2S1(=O)=O	52.5%
Cn1ncc2c1NC(=O)CC2c1ccccc1Br (configuration not stated)	-46.4%
NC(=O)c1ccccc1Oc1cnc(C2CCCN2)cn1 (configuration not stated)	-95.3%
CC(C)c1nn(C)c(N(C)C)c1CNC1CCc2cc(F)ccc21 (configuration not stated)	0.843%
O=C(CCN1CCCC1C1CCCCC1)N1CCc2sccc2C1 (configuration not stated)	59.9%
COCCN1CCC2(CC1)CN(C(=O)c1ccco1)CCO2	-29.3%
Clc1ccc2cccnc2c1CN1CCCCC1Cn1cncn1 (configuration not stated)	48.2%
CC(NCC(=O)NCC(=O)Nc1ccc(F)cc1)c1cccs1 (configuration not stated)	-69.5%
O=C1CO[C@@H]2CN(CC3CC3)C[C@H]2N1Cc1cccc(F)c1	-55%
CSc1ccc(CNC2(c3ccc(F)cc3)CCOCC2)cc1	31.4%
CN1CCN(c2ccc(Br)cc2NC(=O)c2ccco2)CC1	53%
Cc1cc(C[C@@H]2CCC[C@H]2NCc2c[nH]nc2-c2ccccc2)on1	57.4%
Fc1ccc(CN2CCC3(CCN(Cc4nccs4)CC3)C2)cc1	57.9%
CN(Cc1ccco1)C(=O)C1CCCc2ccccc21 (configuration not stated)	-142%
N#Cc1ccc(F)c(CN2CCCC2Cn2cccn2)c1 (configuration not stated)	-15.1%
Cc1n[nH]cc1CNC1CCN(c2cccc(C(F)(F)F)c2)CC1	62.8%

SMILES	INHIBITION
CC(C)n1ncc2c1NC(=O)CC21C(=O)Nc2c(Br)cc(Cl)cc21 (configuration not stated)	-72.6%
O=c1[nH]c(-c2ccncc2)ncc1-c1ccnc(NC2CCCCC2)n1	-61.7%
CN(CC1CC1)c1ccc2ccc(C(=O)NC3CCCCC3)cn12	54.6%
Cc1c(C(C)NC(=O)N2CCN(C3CCCC3)CC2)cnn1C (configuration not stated)	-70.2%
COCC1Cn2nnc(-c3cnn(C)c3)c2CN1Cc1ccoc1 (configuration not stated)	28.8%
O=S(=O)(Cc1cccc(Cl)c1)CC(O)Cn1cccn1 (configuration not stated)	-0.894%
Cn1nc(COc2cccnc2)c2c1CCN(c1cnccn1)C2	-72.3%
Cc1cc2c(=O)n3c(nc2s1)CCN(Cc1[nH]cnc1C)CC3	-96.3%
Cc1cc(N2CCC(c3ncc[nH]3)CC2)nc(N)n1	-25.6%
CN(C)S(=O)(=O)NC1CCCc2c1cnn2-c1ccc(C(C)(C)C)cc1 (configuration not stated)	-174%
Cc1ccc(C(C)NC(=O)CSCC(N)=O)cc1 (configuration not stated)	-54.8%
Cc1cc(NC(=O)NCc2ccncc2)ccc1OC(C)C	-62%
COc1ccc(NC(=O)CNc2ccc(Br)cc2F)cc1	-68.8%
COCCN1C[C@@H]2[C@@H](OC)CCN(Cc3ccco3)[C@@H]2C1	-1.85%
C[C@@H]1CN(C(=O)c2nc3ccc(Cl)cn3c2-c2ncc[nH]2)C[C@H](C)O1	49.4%
COc1cc(C(C)NCc2cscn2)ccc1SC(F)F (configuration not stated)	52.5%
Fc1cccc(-c2nnn3c2COC(CNCc2ccsc2)C3)c1 (configuration not stated)	-82.8%
Cc1ccccc1CN1CCC(c2nn(CCN)c3nccnc23)C1 (configuration not stated)	60.9%
COc1ccc(C[C@H]2CN(c3nnc(C)s3)CC[C@@H]2OC)cc1	-16%
COC(=O)c1cc(C(=O)N2CCCCCC2)n(-c2ccccc2)n1	-126%
CC(C)Cc1noc(CN(C)c2ncccn2)n1	-64.8%
OC(CNc1nc(C2CCCC2)nc2c1CCNCC2)C(F)(F)F (configuration not stated)	64.6%
CCCNCc1cn(C)nc1-c1cccnc1	-21.6%

SMILES	INHIBITION
Cc1nc(NC(C)C)nc2c1CN(Cc1nccn1C)CC2	-27.4%
CC(NCc1cccs1)c1ccc(OCc2nccn2C)cc1 (configuration not stated)	-50.1%
CCN(CC)C1CCN(C(=O)NCc2cccc(-n3cccn3)c2)C1 (configuration not stated)	-61.3%
Fc1cccc(N2CCCC3(CN(Cc4cccnc4)CCO3)C2)c1 (configuration not stated)	66%
COc1ccc(C2Nc3ccccc3C3=NCCCN32)cc1OC (configuration not stated)	-62.4%
Fc1ccc(CNCc2nnc3n2CC(C(F)(F)F)CC3)c(F)c1 (configuration not stated)	-35%
COc1ccc(C2CCCN2C(=O)NCCn2ccnc2)cc1 (configuration not stated)	59.1%
CC(C)C(=O)N1CCC([C@@H]2C[C@H](C(F)F)n3ncnc3N2)CC1	12.2%
COc1ncc(CN2C[C@@H]3C[C@@H](O)CN3C[C@@H]2Cc2ccccc2)cn1	-117%
CC(C)(C)c1cc(NC(=O)CN2CCCC2Cn2cccn2)on1 (configuration not stated)	-91.6%
O=C(c1occc1CN1C(=O)Cc2ccccc21)N1CC(O)C1	-89.1%
CNCC(=O)N1CCCC(c2nccnc2Oc2cccc(F)c2)C1 (configuration not stated)	55.4%
CCc1ccc2nc(C)cc(C(=O)NC[C@@H]3CCNC[C@H]3O)c2c1	-49.3%
CCN1CCc2nc(N3CCOCC3)nc(NC(C)C)c2C1	16.7%
Cc1cccc(C(=O)N2C[C@@H](OCc3cccnc3)[C@H]3OCCC[C@@H]32)n1	-103%
c1nc(N2CCOCC2)ncc1-c1cncn1CCCN1CCCCC1	-102%
Cc1cc(N2C[C@H](C3CC3)[C@@H](N)C2)nc(N2CCCCC2)n1	56.4%
COCC1CC2(CCN(Cc3ccoc3)CC2)CN1Cc1ccccn1 (configuration not stated)	57.2%
Cc1cc(C(=O)N2CC[C@@]3(O)CCN(S(C)(=O)=O)C[C@H]3C2)c(C)n1C	-156%
Cc1ccc(CNC(=O)NC2CCCc3c2cnn3CCO)cn1 (configuration not stated)	-91.3%
O=C1CC(c2ccccc2)c2cnn(C3CCCC3)c2N1 (configuration not stated)	-173%
